Compounds without any hit were thinned out: in the full panel of roughly 83,000, 20% have a hit.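 Activity criterion: percent growth below 10, measured after cells in 96-well plates were exposed to a single compound concentration for 48 hours.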 Unmarked numbers belong to inactive results. The source made the active and inactive calls.

Common to all, as to assay: NCI-60 one-dose screen, 48 h (100 = growth as untreated, 0 = no growth, -100 = all killed)
What all share (conditions): 10 µM unless noted

The test system of assay [1] is HCT-15 colon.
In assay [2] the test system is HT29 colon.
For assay [3], the system named is SNB-19 CNS.
The test system of assay [4] is U251 CNS.
Assay [5] concerns PC-3 prostate.
In assay [6] the test system is SK-MEL-5 melanoma.
Assay [7] concerns UACC-62 melanoma.
Assay [8] concerns SK-MEL-28 melanoma.
Assay [9] relates to SK-MEL-2 melanoma.
In assay [10] the test system is EKVX NSCLC.
In assay [11] the test system is SN12C renal.
Assay [12] deals with UO-31 renal.
The test system of assay [13] is TK-10 renal.
The subject of assay [14] is ACHN renal.
Assay [15] deals with CAKI-1 renal.
For assay [16], the system named is CCRF-CEM leukemia.
Assay [17] relates to MOLT-4 leukemia.
The subject of assay [18] is SNB-75 CNS.
Assay [19] has as its system LOX IMVI melanoma.
Assay [20] concerns A498 renal.

Turning to `Clc1ccc(N/N=c2/oc3ccccc3cc2-c2cc3ccccc3[nH]2)cc1`, the growth was 59.4% in assay [1]; 69.2% in assay [2]; 85.4% in [3]; 80.2% in [4]; 63.9% in assay [5]; 82.5% in assay [6]. Further, the growth in assay [7] is 73.9%; in assay [8], 97.7%; in [9], 108%; in [10], 70.2%; in assay [11], 70.9%; in assay [12], 49.7%. The growth was 145% in [13]; 49.7% in assay [14]; 58.4% in [15]; 79.7% in assay [16]; 69.6% in assay [17].
For the compound `O=C(Nc1cccc(Cl)c1)Nc1nc2ccc([N+](=O)[O-])cc2o1`, the growth in [1] is 13.7%; in assay [2] it was 14.3%; in [3] it was 19.7%; in assay [4] it was 6.13% (active); in assay [5] it was 5.64% (active); in [7] it was 2.02% (active). The growth in assay [8] was 26%; in [9] it was 3.62% (active); in assay [10] it was 16.7%; in assay [11], 16.8%; in [12] it was 24%; in assay [13] it was 8.49% (active). Besides, the growth is 23% in assay [14], 15.8% in [15], 10.5% in assay [16] and 9.15% (active) in [17].
As to `NC(N)=Nc1ccc(Oc2ccc(Nc3ccc(Cl)c(C(F)(F)F)c3)cc2)cc1`, the growth in assay [1] was 37%; in assay [2] it was 13.7%; in assay [18], 95.2%; in [3], 3% (active); in assay [4], 3.48% (active); in assay [5], 32.5%. Besides, the growth in assay [7] is 38.2%; in assay [19] it was -96% (active); in assay [9], 91.6%; in [10] it was 52.4%; in assay [11] it was 31.7%; in assay [12] it was 69.8%. Further, the growth is 95.6% in assay [13]; 73.4% in assay [14]; 69.4% in assay [15]; 68.3% in assay [20]; 20.3% in assay [16]; 18.5% in assay [17].
Regarding `COc1cccc(C(=O)Nc2cccc(C#Cc3cccc4[nH]nc(N)c34)c2)c1`, the growth in assay [1] was 28.9%; in [2], 37.5%; in assay [18], 3.74% (active); in assay [3], 98.5%; in assay [4], 68%; in assay [5], 32.7%. The growth in assay [7] is 57.6%; in assay [19] it was 37%; in assay [8], 67.7%; in assay [10], 80.9%; in [11] it was 71.6%; in [12] it was 56.4%. Also, the growth in assay [13] is 96.5%; in assay [14], 51%; in assay [15] it was 52.4%; in assay [16] it was 28.5%.
With `NS(=O)(=O)c1ccc(-n2cc(-c3cccc(NC(=O)c4ccc(N5CCOCC5)c(C(F)(F)F)c4)c3)nn2)cc1`, the growth in assay [1] was 39.3%; in assay [2] it was 61%; in [18] it was 65.2%; in assay [3], 62.9%; in assay [4], 54.2%; in assay [5] it was 23.5%. The growth in assay [7] is 30.5%; in assay [19], 9.34% (active); in [8] it was 54.7%; in assay [10] it was 74.1%; in [11], 43.9%; in assay [12], 26.7%. Also, the growth in assay [13] was 98.6%; in assay [14], 43.5%; in assay [15], 51.1%; in assay [16], 20.3%.
On to `O=C(Nc1nc2ccc([N+](=O)[O-])cc2s1)Nc1ccccc1Cl`, for which the growth in assay [1] was 29.5%; in [2], 53.6%; in [3] it was 21.7%; in [4] it was 29.2%; in [5], 17.3%; in [6], -22.5% (active). The growth in [7] is 6.62% (active); in assay [8] it was 49.5%; in [9] it was 9.56% (active); in [10], 33.6%; in assay [11], 10.4%; in [12] it was 31.8%. Further, the growth is 40.1% in assay [13]; 42.7% in assay [14]; 21.8% in [15]; 28.9% in assay [16]; 21.8% in assay [17].
Take `CNC(=O)c1c(NC(=O)c2cccc(C(F)(F)F)c2F)sc2c1CCC(=O)C2`: the growth in assay [1] is 5.54% (active); in assay [2], 9.35% (active); in assay [18] it was 0.105% (active); in [3] it was 16.5%; in assay [4], 4.78% (active); in assay [5], 14.9%. For the same compound, the growth in assay [7] is 7.56% (active); in assay [19], 16%; in [9], 8.04% (active); in assay [10], 13.1%; in [11], 10%; in assay [12] it was -29.2% (active). In addition, the growth in [13] was 34.6%; in [14], 4.75% (active); in assay [15], -30.6% (active); in [20], -1.35% (active); in [16], 13.6%; in assay [17], 7.37% (active).
For the compound `O=S(=O)(Nc1ccc2c(c1)OCO2)c1ccc(-c2cnc(C3CC3)o2)cc1`, the growth in [1] is 20.3%; in assay [2] it was 14%; in assay [3], 38.1%; in [4], 27.4%; in assay [5], 37.9%; in [6], 30%. Moreover, the growth was 33.2% in [7]; 51.2% in [8]; 53.5% in assay [9]; 43.2% in [10]; 36.8% in assay [11]; 45.5% in assay [12]. Besides, the growth is 73.8% in assay [13]; 43.6% in [14]; 40.8% in assay [15]; 27% in assay [16]; 31.5% in assay [17].
For `Cc1ccc2sc3c(c2c1)OC(N)=C(C#N)C3c1cccc(F)c1` (configuration not stated), the growth in [1] is 6.97% (active); in [2], -19.6% (active); in assay [18], -0.701% (active); in [3], 35%; in [4], 2.42% (active); in assay [5] it was 9.24% (active). The growth was 18.3% in assay [7]; 8.96% (active) in assay [19]; 51.3% in [8]; 44.6% in assay [10]; 10.4% in assay [11]; 25.9% in [12]. The growth in assay [13] was 36.1%; in assay [14], 20.6%; in assay [15], 16.5%; in [16] it was 16.1%; in assay [17], 17.5%.
